Screening results deposited in PubChem by several laboratories.
Most compounds without a hit are left out; they make up all but 4.7% or so of the library.
PABP FP inh = PABP poly(A) RNA binding inhibitors, primary screen, biochemical, fluorescence polarization, uHTS. AID 2014, 2009. 290,000 tested, 1% active. inhibition, % at 35 µM;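 also: calls also rest on retests at 20 µM and on dose response follow-up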
ALR inh = inhibitors of human ALR sulfhydryl oxidase, primary screen, biochemical, H2O2 detection, HRP-luminol luminescence, single point; inhibition, % (concentration not given with the values); 290,000 tested, 3.8% active; FAD-linked sulfhydryl oxidase ALR (Homo sapiens), P55789; AID 485317, 2010; purified ALR, DTT oxidation;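 active = mean replicate inhibition above about 79%, with every replicate also reaching it, limit read from the data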
Target sequence (P55789 whole entry, looked up): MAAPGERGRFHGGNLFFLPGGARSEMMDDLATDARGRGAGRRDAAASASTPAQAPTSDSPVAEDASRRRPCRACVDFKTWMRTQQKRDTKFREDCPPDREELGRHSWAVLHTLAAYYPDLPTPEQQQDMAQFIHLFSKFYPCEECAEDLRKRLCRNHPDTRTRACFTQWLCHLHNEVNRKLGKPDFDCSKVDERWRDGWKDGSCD
eIF4H FP inh = human eIF4H binding inhibitors, primary screen, translation initiation inhibitor project, biochemical, uHTS, fluorescence polarization | inhibition, % at 35 µM | AID 2012, 2009 | 290,000 tested, 0.94% active | eIF4H fluorescence polarization binding assay;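 also: calls also rest on retests at 20 µM and on dose response follow-up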
PABP1 MLLE inh = inhibitors of PABP1 MLLE–PAM2 peptide binding, primary screen, biochemical, fluorescence polarization, FITC-PAM2, GST-MLLE; inhibition, % at 20 µM; AID 588489, 2011; 360,000 tested, 0.36% active; Polyadenylate-binding protein 1 (Homo sapiens), P11940; in the data active = inhibition above about 35%, passing the limit was not always enough;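 also: plate controls were DMSO wells with GST-MLLE for no effect and wells lacking GST-MLLE protein for full effect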
Efflux pump inh = inhibitors of Candida efflux pumps in yeast, primary screen, S. cerevisiae, Nile Red, multiplex. S. cerevisiae Candida pump triplex. inhibition, % at 10 µM. 330,000 tested, 0.44% active;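 active = plate passing quality check with inhibition over a set limit, or well fluorescence over plate mean plus 4 SD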;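 also: Nile Red retained in pooled yeast measured as flow cytometry median fluorescence; 0% = buffer negative control and 100% = Enniatin B positive control; higher means more Nile Red kept so more efflux inhibition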
SUMO HTRF inh = inhibitors of in vitro SUMOylation cascade, primary screen, biochemical, HTRF, uHTS | 290,000 tested, 0.36% active | inhibition, % at 35 µM | HTRF SUMOylation assay, SAE1/SAE2 + UBC9 | SUMO-conjugating enzyme UBC9 (Homo sapiens), P63279; in the data active = inhibition above about 50%, passing the limit was not always enough
Numbers without * were called inactive; · = no result shown; + = active, no number. Unless noted, no rule for the calls is given here.

SMILES	PABP FP inh	ALR inh	eIF4H FP inh	PABP1 MLLE inh	Efflux pump inh	SUMO HTRF inh
O=C(c1ccc(Cl)cc1)[C@@H]1[C@@H]2C(=O)N(c3cccc4ccccc34)C(=O)[C@@H]2C2c3ccccc3C=NN21 (stereo not given in full)	-3	-2	23	-1	0	9
CCC1(c2ccc(F)cc2)NC(=O)N(CC(=O)NC2CCCC(C)C2C)C1=O (stereo not given)	·	-3	·	-6	0	·
COc1cc(C2N=C(c3ccccc3)NO2)cc(Br)c1O (stereo not given)	-4	98*	2	-12	0	1
O=C(O)c1ccc(Nc2cc(Cl)c3nonc3c2[N+](=O)[O-])cc1	0	46	1	39*	0	1
O=C(CCN1C(=O)/C(=C\C=C\c2ccccc2)SC1=S)Nc1cccc(C(=O)O)c1	78*	6	88*	-7	0	37
CCN(CC)C(=S)Nc1ccc(OC)cc1	69*	12	+	-31	0	-2
COc1cc2nc(N3CCN(C(=O)OCc4ccccc4)[C@H](C(=O)NC(C)(C)C)C3)nc(N)c2cc1OC	·	·	·	-13	0	·
COC(=O)c1ccc2c(c1)nc(C)n2CCO	8	-30	-9	-5	0	8
Cc1c(NC(=O)Oc2ccccc2)sc(=S)n1C	4	49	-3	39*	0	5
O=C1CN(S(=O)(=O)c2cccc(C(=O)O)c2)c2ccccc2N1	8	-8	10	-14	1	2
CCOC(=O)C1=C(N)OC(CCl)=C(C#N)C1c1ccsc1 (stereo not given)	-18	·	-2	26	1	18
Cc1ccc(-c2csc(NC(=O)CSC3=NCCS3)n2)cc1	14	100*	-14	26	0	19
COc1ccc(CNc2ccc3c(c2)nc(C)n3C)cc1	16	89*	-7	-4	0	19
COC(=O)c1cccc(C(=O)N2CCCC(Nc3ccc(C)c(C)c3)C2)c1 (stereo not given)	·	98*	·	-15	0	·
CCOC(=O)Cc1cn(C(=O)OC(C)(C)C)c2ccccc12	·	-3	·	10	0	·
COc1cccc(/C=N/NC(=O)c2c(-c3ccccc3)noc2C)c1O	-13	45	3	-5	0	24
O=C(NC(=S)Nc1ccc2c(c1)OCCO2)c1cccc(Br)c1	5	·	0	40*	2	-7
COCCn1c(SCC(=O)N2CC(=O)Nc3ccccc32)nc2ccccc2c1=O	6	-14	-8	-24	0	-6
Cc1ccc(S(=O)(=O)N(C(=O)c2ccco2)c2cc3sc(=O)oc3c3ccccc23)cc1	-5	-48	12	-8	1	56*
COc1cc(/C=c2\sc3nc(-c4ccncc4)nn3c2=O)ccc1OC(C)=O	-4	·	-8	·	·	11
COc1ccc(C2(OC)Oc3cc(OC)ccc3C(=O)C2(O)OC)cc1 (stereo not given)	·	·	·	-5	·	·
Cc1ccc(C(=O)CSc2nnc(N)s2)c(C)c1	-3	-3	94	14	0	-3
Nc1nc(-c2ccccc2Cl)cs1	·	·	·	32	·	·
Cc1ccc(C(N)=S)c(C)c1	·	·	·	40*	0	·
Cc1ccc(/C=C/C(=O)NC2CCCCCCC2)o1	-7	99*	1	23	-2	6
SMILES	PABP FP inh	ALR inh	eIF4H FP inh	PABP1 MLLE inh	Efflux pump inh	SUMO HTRF inh
Cc1cccc(CS(=O)(=O)c2ncc(Cl)c(C(=O)NCc3ccccc3)n2)c1	-6	-1	1	26	0	23
Cc1ccc2nc(C(=O)N3CCCC(Nc4ccc(F)cc4)C3)cn2c1 (stereo not given)	9	30	-5	-1	0	10
O=C(c1cn(Cc2ccccc2)nc1-c1ccccc1)N1CCN(c2ccccn2)CC1	·	0	·	-4	0	·
N#Cc1c(NC(=O)c2ccc(Br)o2)n(-c2ccccc2)c2nc3ccccc3nc12	12	53	4	-28	0	95*
O=C1CCCN1CCC(=O)N1CCCC(Nc2ccc(F)c(F)c2)C1 (stereo not given)	-4	18	-8	7	-2	12
Cc1ccc(S(=O)(=O)NN=Cc2ccccc2Cl)cc1	·	·	·	-37	·	·
CCOC(=O)N(C)C[C@H]1OCc2cnnn2CCCC(=O)N([C@@H](C)CO)C[C@H]1C	·	·	·	-5	·	·
CCOC(=O)c1cc2c(ccn2C)n1CC(=O)N(Cc1ccccc1)c1ccccc1	14	3	12	41*	-1	5
CCc1nc2c(OCCn3cccc3)cccn2c1N(C)C(=O)c1ccco1	·	·	·	1	·	·
CSc1nsc(SCC(=O)Nc2ccc3c(c2)OCCO3)n1	20	98*	-20	28	0	-1
Cc1ccccc1NC(=S)N/N=C/c1ccc(O)cc1O	-4	99*	10	31	0	32
CCOc1cc(/C=N/Nc2nc(C)cc(=O)[nH]2)ccc1O	7	96*	-7	-15	0	-6
Cc1cn([C@H]2C[C@H](O)[C@@H](CCC(=O)NCCc3ccc4ccccc4c3)O2)c(=O)[nH]c1=O	·	·	·	-5	·	·
CCOc1cc(N2CCOCC2)c(OCC)cc1NC(=O)c1ccc(S(=O)(=O)N2CC(C)OC(C)C2)cc1 (stereo not given)	·	·	·	2	·	·
COc1ccc(C2C(C#N)=C(N)Oc3cc(N)ccc32)cc1 (stereo not given)	-3	95*	4	-19	0	13
COc1ccc(CCN(Cc2cccs2)S(=O)(=O)c2ccc(C(=O)O)cc2)cc1OC	0	94*	-6	-2	0	12
CCN(CC)c1ccc(/C=N/NC(=O)OC(C)(C)C)cc1	2	99*	-8	-3	0	-8
O=C(O)CN1C(=O)/C(=C/c2cccc(Cl)c2)Oc2ccccc21	2	81*	-13	-1	0	29
CCOc1cc(C)nc(N2CCC(C(=O)NCC3CCCO3)CC2)n1 (stereo not given)	·	·	·	-6	·	·
Nc1ccc(O)c2c1C(=O)c1ccccc1C2=O	4	-12	123	87*	0	-34
N#C/C(=C\c1ccc(C#N)cc1)C(=O)c1ccccc1	5	93*	8	25	0	16
COc1cccc(NC(=S)NC2CC(C)CC(C)(C)C2)c1 (stereo not given)	·	·	·	-53	·	·
